Reference: PubChem BioAssay AID463173 (ICCB-Longwood Screening Facility, Harvard Medical School, 2010)
Among all 52,000 compounds or so, about 4,300 (8.3%) were called active. This excerpt belongs to a sample that is enriched for actives. Unmarked numbers belong to inactive results. Rule as the data show it: active = survival mostly below about 52% (no sharp cut-off); inactive = mostly above about 56%.

The compounds below were run on DeltatarO mutant (assay: S. aureus survival, RN4220 and DeltatarO strains – OD600, teichoic acid synthesis inhibitors, primary screen (AID 463173)). Details: S. aureus RN4220 wild type/DeltatarO growth, OD600, 18 h, stronger effect = lower value, screened at 18.75 µg/mL (by protocol).
In the case of O=C(CCc1ccccc1)N/N=C/c1ccco1, the survival is reported as 104%. Cc1cccc(OCCCC(=O)Nc2sc3c(c2C(N)=O)CCC(C)C3)c1 (centres undefined) showed a survival of 73%. In the case of CC(C)(C)OC(=O)N1CCC(c2nnc(SCc3ccccc3Cl)o2)CC1, the survival is reported as -1% (active). Work on O=C(Nc1c(-c2ccc(F)cc2)nc2ccccn12)c1ccccc1F yielded a survival of 139%. CCc1nnc(SC(CC)C(=O)Nc2ccc(OC)c(Cl)c2)c2cc3occc3n12 (centres undefined) gave a survival of 72%. With COc1ccc(OCCn2c(NC(=O)c3ccc(OC)cc3)nc3ccccc32)cc1 the survival was -2% (active). CCOc1ccc(NC(=O)c2cc(S(=O)(=O)N3CCOCC3)ccc2F)cc1 gave a survival of 89%. For CCOC(=O)C1CC1c1ccccc1 (centres undefined), the survival was 81%. Cc1cccc2sc(N(Cc3cccnc3)C(=O)CCOc3ccccc3)nc12 was tested, and the survival was 82%. In the case of Cc1ccc(Cl)c2sc(NC(=O)c3ccc(S(=O)(=O)N4CCCC4)cc3)nc12, the survival is reported as 63%. For CCOC(=O)c1noc2ncnc(Nc3cccc(OC)c3)c12, the survival was 73%. For CCOc1ccc(-c2nc(SCC(=O)c3ccccc3)n[nH]2)cc1, the survival was 179%. In the case of Cc1cc(C)c2oc(-c3cc(NC(=O)Cc4ccccc4)ccc3Cl)nc2c1, the survival is reported as 31% (active). CCC1CCCCN1S(=O)(=O)c1cc2c(cc1C)NC(=O)CO2 (centres undefined) was tested, and the survival was 105%. With COc1cc2c(cc1OC)C(COc1ccc3c(C)cc(=O)oc3c1)N(C(=O)Cc1ccc(F)cc1)CC2 (centres undefined) the survival was 80%. COc1ccc2c(c1)CCc1c(C(=O)Nc3c(C)nn(Cc4ccc(Cl)cc4)c3C)noc1-2 was tested, and the survival was 107%. Compound COCCCN1C(=O)c2ccccc2CC1(C)C(=O)NC1CCCCC1 (centres undefined) has a survival of 97%. With CC(C)CC(=O)Nc1cccc(-c2cn3cccnc3n2)c1 the survival was 83%. With O=C(NCCCN1CCN(c2cccc(Cl)c2)CC1)c1cnn(-c2ccc(F)cc2)c1-n1cccc1 the survival was 32% (active). Compound COc1cc(C2c3c(-c4c(C)cc(C)cc4O)n[nH]c3C(=O)N2Cc2ccco2)cc(OC)c1OC (centres undefined) has a survival of 67%. Work on COc1ccc(C)c2sc(N(Cc3cccnc3)C(C)=O)nc12 yielded a survival of 80%. COCCn1c(C)cc(O)c(C(c2ccccc2)N2CCN(CCO)CC2)c1=O (centres undefined) was tested, and the survival was 32% (active). In the case of Cc1nc2sccn2c1-c1csc(Nc2cccc(Cl)c2C)n1, the survival is reported as 15% (active). Cc1ccc2sc(NC(=O)c3ccc4c(c3)OCCO4)nc2c1C gave a survival of 92%. In the case of Cc1ccc(CCNC(=O)c2ccc3c(c2)N(Cc2ccccc2F)C(=O)c2ccccc2S3=O)cc1 (centres undefined), the survival is reported as 69%. With Cc1ccc(-n2ncc3c(N4CCN(C)CC4)ncnc32)cc1Cl the survival was 96%. COc1cccc(NC(=O)CSc2nnc(NC(=O)NC3CCCCC3)s2)c1 was tested, and the survival was 75%. COc1cc(OC)cc(C(=O)Nc2cc3c(cc2N2CCCCC2)n(C)c(=O)n3C)c1 showed a survival of 83%. In the case of Cc1ccccc1NC(=O)CCC(=O)N1CC(C)Sc2ccccc21 (centres undefined), the survival is reported as 64%. With CCOc1ccc(Nc2cc(C(=O)NCc3ccccc3Cl)c3ccccc3n2)cc1 the survival was 86%. C1CCC(N2CCC(N3CCCCC3)CC2)CC1 was tested, and the survival was 91%. In the case of CCCn1c(=O)c2sccc2n2c(CCCC(=O)NC3CCCCC3)nnc12, the survival is reported as 80%. Work on Cc1ccc(C)c(N2CCN(C(=O)CCS(=O)(=O)c3ccc4c(c3)CC(=O)N4C)CC2)c1 yielded a survival of 89%. CCOc1ccc(N(C)C(CNS(=O)(=O)c2ccccc2)c2ccccc2)cc1 (centres undefined) gave a survival of 87%. Work on CCOc1ccc(-c2cc(NC(=O)Nc3ccccc3Cl)c(C(=O)OC)s2)cc1 yielded a survival of 56%. With CCN(c1cc(C)cc(C)c1)S(=O)(=O)c1nnc(NC(=O)c2ccccc2C)s1 the survival was 49%. In the case of Cc1ccc(NC(=O)CN2C(=O)COc3ccc(S(=O)(=O)Nc4ccccc4)cc32)c(C)c1, the survival is reported as 54%. For COc1ccc(CCNC(=O)c2cc3n(n2)C(C(F)(F)F)CC(C2CC2)N3)cc1OC (centres undefined), the survival was 99%. With Cc1ccc2c(c1)N(C(=O)N1CCC(C(=O)NCc3ccccc3C)CC1)CC(C)O2 (centres undefined) the survival was 74%. In the case of CCOc1ccc(NC(=O)c2ccc3c(=O)n4nc(Nc5ccccc5C)sc4nc3c2)cc1, the survival is reported as 113%. With Cc1ccc(C)c(S(=O)(=O)c2cn(C)c3cc(N4CCCCC4C)c(F)cc3c2=O)c1 (centres undefined) the survival was 86%. COc1cc(NC(=O)c2cccc3c2C(=O)N(C2CCCCC2)C3)cc(OC)c1 was tested, and the survival was 90%. CCOC(=O)CSc1nnc(-c2ccc(OC)cc2)o1 was tested, and the survival was 66%. Work on Cc1c(C(=O)Nc2ccccc2)sc2ncn(CC(=O)N3CCOCC3)c(=O)c12 yielded a survival of 87%.
